From PubChem
Shown are actives, neighbours in structure and some others; about 1.6% of the full set was active somewhere.
KCNH2 WT inh: KCNH2 (human, wildtype) channel inhibition. Q12809. U2OS, BacMam KCNH2, thallium flux FluxOr; active compounds read low. activity change, % at 1.84 µM. hit rate 0.37% among 340,000. AID 720551;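 active = maximum activity change below -70%; inconclusive = maximum activity change between -70% and -50%; inactive = maximum activity change above -50%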; note: % is set by controls: 0 for no effect and ±100 for the full control effect
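U2OS cells were transduced with wild-type KCNH2 virus (2.03 x 10^8 / mL) for 4 h at room temperature, then cultured overnight at 37 C. Thallium flux was read with FluxOr dye. Rate constants were normalized to DMSO controls.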
pAkt inh: blocks phosphorylation of Akt; hit rate 0.32% among 360,000; activity change, % for hits at 50 µM; Neuro2A IGF-stimulated pAkt S473 HTRF, 20 min; active compounds read low; in the data active = activity change below about -80%; inconclusive = mostly about -51% to -80%; note: % is set by controls: 0 for no effect and ±100 for the full control effect
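Single-point screen (50 µM final compound) in Neuro2A cells stimulated 20 min with 6 nM IGF at 37 deg C. After lysis, Ser473-phosphorylated Akt read by HTRF (ex 330 nm, em 615/665 nm) as the 665/615 ratio.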
KCNH2 3.1 block: KCNH2 3.1 (human) potassium channel inhibition; U2OS KCNH2 3.1, thallium flux FluxOr; active compounds read low; activity change, % (tested at about 1.8 µM); hit rate 0.95% among 340,000;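 active = maximum activity change below -70%; inconclusive = maximum activity change from -70% to -50%; inactive = maximum activity change above -50%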;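 note: thallium influx rate constant from kinetic fluorescence after stimulation buffer; % is set by controls: 0 for no effect and ±100 for the full control effect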
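Thallium flux via FluxOr fluorescence (Red40 quencher, 45 min loading) in U2OS cells virally expressing the KCNH2 3.1 isoform (1.77 x 10^8 /mL virus, overnight at 37 C). Rate constants from 2-min kinetic reads post-stimulation, normalised to positive and negative controls.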
Glioma ERSR ind: inducers of ER stress response in human glioma cells. U87-MG GRP78 promoter luciferase reporter, 16 h. Potency, µM, for the others: top-dose activation, hits mostly activators. hit rate 0.02% among 420,000; active = well fitted activation curve with a large enough effect; inconclusive = small, poorly fitted or top-dose-only effect; inactive = no such curve, though single readings can be large or run the other way; note: potency is the fitted concentration of half-maximal effect; series mostly up to about 76 µM; % of control where 0% means no effect; nearly all actives have a fitted effect of over 35% in size
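ERSR induction read as luciferase luminescence (Bright-Glo, 10 min at room temperature) in stably transfected human U87-MG glioma cells exposed to compounds for 16 h, using GRP78 as sensor.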
gsp ag: gsp mutant agonism; AID 624287; gsp mutant cells, cAMP HTRF, 30 min; Potency, µM (series often up to 76.9 µM), without a hit: at the top dose activation (cAMP increase), most hits filed as activators; hit rate 0.13% among 340,000; active = well fitted activation curve with a large enough effect; inconclusive = small, poorly fitted or top-dose-only effect, or another doubt; inactive = no such curve, though single readings can be large or run the other way; cell line not stated here;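 note: phosphodiesterase inhibitor Ro 20-1724 added with compounds to block cAMP breakdown; potency is the fitted concentration of half-maximal effect; nearly all actives have a fitted effect of over 60% in size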
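Cells stably selected in G418 were plated at 2000/well, grown 16-24 hr, then given compounds in DMSO with the PDE inhibitor […] (300 uM solution added) for 30 min at 37C; cAMP was read by HTRF.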
gsp antag: antagonists of gsp mutant (McCune-Albright syndrome) | gsp-mutant cells, cAMP HTRF, 30 min | hit rate 0.4% among 340,000 | Potency, µM (titrated, usually from 76.9 µM), without a hit: top-dose activity change, negative = inhibition, hits mostly inhibitors; calls by dose curve; cell line not stated here;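 note: intracellular cAMP measured with PDE inhibitor Ro 20-1724 present during compound exposure; potency is the fitted concentration of half-maximal effect; % is set by controls: 0 for no effect and ±100 for the full control effect; nearly all actives have a fitted effect of over 65% in size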
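Cells, 2000/well, grown 16–24 h in DMEM 10% FBS with 0.5 mg/ml G418, then compounds plus […] (300 uM addition stock), 30 min at 37C. cAMP read by HTRF (cAMP-d2 and anti-cAMP antibody-K in lysis buffer) after 30 min RT.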
Numbers without * were called inactive; i = inactive; u = inconclusive; x = no result shown; [ ] = another dose, or the depositor's remark.

SMILES | KCNH2 WT inh | pAkt inh | KCNH2 3.1 block | Glioma ERSR ind | gsp ag | gsp antag
COc1ccccc1C1/C(=C(/O)c2ccccc2)C(=O)C(=O)N1CC(C)O (stereo not given) | 10.3 | i | 15.3 | -3.0% | -56.9% | -1.2%
Cc1ccc(C2CC(c3ccco3)n3ncnc3N2)cc1 (stereo not given) | -6.1 | i | 0.2 | -2.1% | u | 2.6%
COc1ccc(C(CCNCc2ccc(OC(C)C)cc2)c2ccccc2OC)cc1 (stereo not given) | -88.3* | i | -89.7* | -14.1% | u | 3.0%
Cc1nc2ccc([N+](=O)[O-])cc2c(=O)n1Cc1cccc(F)c1 | -1.8 | i | 18.0 | -5.2% | 14.1µM* | 10.2%
CCN1CCC(n2nccc2NC(=O)c2ccccc2Cl)CC1 | 20.5 | i | -0.8 | 6.5% | u | 18.4%
COc1ccc(N2CCN(C(=O)CSc3nnc(-c4cc5ccccc5cc4O)n3C)CC2)cc1 | 0.3 | i | -23.8 | -0.7% | u | u
Cc1ccccc1Oc1nnc(-c2cccs2)c2ccccc12 | 1.6 | i | -18.4 | -4.5% | 7.8%[15.4 µM] | 25.1µM*
c1ccc2c(-c3nc4ccccc4[nH]3)cccc2c1 | 16.3 | i | -122.1* | 0.4% | u | x
COc1ccc(-c2noc(CCC(=O)NCCCN3CCC(Cc4ccccc4)CC3)n2)cc1 | u | i | -103.2* | -6.5% | 14.4% | 11.2%
Cc1ccc(-c2nn3c(C)nnc3s2)cc1NC(=O)C(C)C | 4.6 | i | 1.3 | -1.5% | 11.7% | 0.4%
COc1cc(CO)cc(-c2cc(CO)cc(OC)c2OC)c1OC | -11.8 | -107.2%* | -15.6 | -3.3% | 0.0% | -3.1%
CCCCc1nc2c(c3c1CC(C)OC3)CN(CCOc1ccccc1)CC2 (stereo not given) | x | x | x | -1.6% | x | x
CCn1nc([N+](=O)[O-])c(C(C#N)c2nc3cc(C(F)(F)F)ccc3s2)c(Cl)c1=O (stereo not given) | -16.3 | i | 2.3 | u | -26.1% | 28.2µM*
C/C(=N\NC(=O)c1c(Cl)c(C)nn1C)c1cccc(NC(=O)COc2ccc(Cl)cc2)c1 | -1.0 | i | -81.5* | -0.6% | 11.1% | -19.5%
COCC(=O)Nc1cc(C(=O)NC2Cc3ccccc3C2)cc2nc(-c3cccnc3)n(C)c12 | x | x | x | -1.5% | x | x
COc1cccc(NC(=O)c2ccc(S(=O)(=O)N3CCCC3)cc2)c1 | 12.6 | i | -16.0 | -4.4% | -7.7%[15.4 µM] | 5.9%
CCOc1cccc2sc(N(CCCN(C)C)C(=O)c3ccc(S(=O)(=O)N(C)Cc4ccccc4)cc3)nc12 | -74.1* | i | x | -5.8% | 6.9%[15.4 µM] | 5.2%
O=C1CC(c2ccccc2)(c2ccccc2)c2ccccc21 | -95.1* | i | -102.7* | -2.0% | 4.4%[15.4 µM] | -20.9%
CN(C)c1cccc(C(=O)OCCCC(=O)c2ccc(F)cc2)c1 | -5.1 | i | -129.9* | 2.8% | -7.8% | -15.3%
CN(C)c1ccc(/C=C/c2ccnc3ccccc23)cc1Br | x | x | x | -0.7% | x | x
Cc1cc(C(=O)NCc2nnc3n2CCN(Cc2ccc(F)cc2F)CC3)c(C)o1 | x | x | x | -3.9% | x | x
Cc1ccc2nc(C)c(C(=O)N/N=C/c3cccs3)cc2c1 | -1.7 | i | -149.2* | -2.9% | 1.4% | 16.9%
CCN(CC)CCNS(=O)(=O)c1ccc(Cl)cc1 | -1.7 | i | -6.1 | -6.9% | -15.9% | 12.1%
CN1CCn2cnc(C(=O)NCc3ccccc3)c2C1=O | -1.4 | i | 1.9 | -3.9% | -31.5% | x
C/C(=N\O)c1ccc2c3c([nH]c2c1)CCCC3 | 0.2 | -90.2%* | 2.7 | -14.6% | u | -7.8%
SMILES | KCNH2 WT inh | pAkt inh | KCNH2 3.1 block | Glioma ERSR ind | gsp ag | gsp antag
CCC(=O)Nc1ccc(-c2nn3c(C)nnc3s2)cc1C | -22.3 | i | -115.2* | -1.7% | 16.1% | 4.3%
NC(=O)[C@@H]1CCCN1C(=O)CCN1Cc2ccccc2OC(c2ccccc2F)C1 (stereo not given in full) | x | x | x | -4.6% | x | x
O=C(OCc1cccc([N+](=O)[O-])c1)c1ccncc1 | -2.4 | i | 20.5 | -4.2% | -0.2% | 3.4%
CCOP(=O)(OCC)C(NC(=O)c1ccc(OC)cc1)c1ccccc1 (stereo not given) | 2.2 | i | -95.8* | -5.3% | u | -0.7%
CN(CCO)C(=O)c1cn(C2CCCN(Cc3ccc(C(F)(F)F)cc3)C2)nn1 (stereo not given) | x | x | x | -4.4% | x | x
CCOC(=O)c1cnc2ccc(OCC)cc2c1NCc1ccccc1 | 6.6 | i | -36.7 | -1.2% | 23.9% | 14.1µM*
N#CC1=C(N)OC2=C(CC/C2=C\c2ccccc2Cl)C1c1ccccc1Cl (stereo not given) | -9.3 | i | 1.3 | -3.7% | 18.7% | u
C=CCOc1ccc(C2C(C(=O)c3cccs3)=C(O)C(=O)N2c2nnc(C)s2)cc1 (stereo not given) | -18.3 | i | -7.1 | u | 31.6µM* | 25.5%
Cc1cnc(C)c(-c2cccc3c2OC(CNC(=O)/C=C/c2ccncc2)C3)n1 (stereo not given) | x | x | x | -4.3% | x | x
CCOc1ccc(/C=C2\SC(=S)N(CC(=O)N(CCO)C(C)(C)C)C2=O)cc1 | 9.8 | i | 6.4 | 0.7% | -3.5%[15.4 µM] | u
CC(O)(COc1ccccc1)c1ccc2c(c1)CN(Cc1ccc3nsnc3c1)CCO2 (stereo not given) | x | x | x | -3.3% | x | x
Nc1nonc1-n1nnc(C(=O)N/N=C/c2ccc(OCc3ccccc3)cc2)c1CN1CCCCC1 | 6.4 | i | -98.1* | 1.8% | -15.7% | u
C=CCn1c(C)c(C(C)=O)c(N2CCN(c3ccccc3)CC2)nc1=S | 7.1 | -105.1%* | -14.3 | -1.8% | -106.1% | 2.4%
CC(C)(C)c1ccc(/C=C/C(=O)Nc2nncs2)cc1 | 13.5 | i | -82.7* | 3.1% | -18.5% | 5.2%
CN(C)CCSc1nnc2sc3ccccc3n12 | -4.3 | -106.0%* | -3.0 | -3.0% | u | 5.4%
COc1ccc(OCCNC2CCCC2)cc1 | -16.9 | i | 16.1 | -4.0% | -45.0% | 3.9%
CCSC1=C(C#N)C(c2ccc(Cl)cc2)C2=C(CCCC2=O)N1 (stereo not given) | -15.7 | i | -8.8 | -7.3% | 9.0% | 44.7µM*
O=C(c1ccc2c(c1)N(Cc1ccc(Cl)cc1)C(=O)c1ccccc1S2=O)N1CCCCC1 (stereo not given) | x | x | x | -4.1% | x | x
O=c1c2ccccc2sn1-c1ccc(Cl)c(S(=O)(=O)N2CCOCC2)c1 | x | x | x | -5.8% | x | x
COc1ccc(NC(=O)NCCCN2CCC(Cc3ccccc3)CC2)cc1 | -43.9 | i | -104.2* | -4.4% | 5.5% | -6.0%
CCCCN(C(=O)c1ccc(Cl)cc1)C1CC2CCC(C1)N2C (stereo not given) | 5.5 | i | -81.6* | -3.8% | -6.5% | -11.1%
CCOc1ccc(CN2CCN(Cc3cccn3-c3nccs3)CC2CCO)cc1 (stereo not given) | -134.0* | i | -113.5* | -4.7% | -6.7%[15.4 µM] | 9.6%
C(=C\c1ccnc2ccccc12)/c1ccc2ccccc2n1 | x | x | x | -4.4% | x | x
